Each structure is given as a SMILES string. Records with an inconclusive call do not appear. A number with no mark means an inactive call. Active and inactive are the calls of the source. Calls come from the whole dose curve; as a rule, active = well fitted inhibition curve with a large enough effect; inconclusive = small, poorly fitted or top-dose-only effect; inactive = flat fitted curve, though single readings scatter.
Potency is the fitted concentration of half-maximal effect.

For one assay, the system named is CP211. As to the kind of experiment: qHTS profiling for inhibitors of Plasmodium falciparum proliferation (AID 504749).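 For activity, negative = inhibition: 0% = DMSO vehicle and full inhibition = artemisinin control.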 Note: nearly all actives have a fitted effect of over 60% in size. Particulars: P. falciparum in erythrocytes, SYBR Green DNA, 72 h; series mostly up to 28.7 µM; activity, negative = inhibition: at the top concentration. Put shortly:
(§1)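 P. falciparum-infected erythrocytes (0.3% parasitemia, 2.5% hematocrit) incubated with compound 72 h at 37 C, 5% CO2. Parasite DNA detected by SYBR Green after lysis, overnight at room temperature; normalised to 0.29 uM artemisinin and DMSO.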
Background: Quantitative high-throughput screening tests each substance at several concentrations.
On to `OC[C@H]1O[C@@H]2O[C@H]3[C@H](O)[C@@H](O)[C@@H](O[C@H]4[C@H](O)[C@@H](O)[C@@H](O[C@H]5[C@H](O)[C@@H](O)[C@@H](O[C@H]6[C@H](O)[C@@H](O)[C@@H](O[C@H]7[C@H](O)[C@@H](O)[C@@H](O[C@H]1[C@H](O)[C@H]2O)O[C@@H]7CO)O[C@@H]6CO)O[C@@H]5CO)O[C@@H]4CO)O[C@@H]3CO`, for which the “activity, negative = inhibition” value is 2.05%.

Take `CCCCCCCCCCCCCCCCCCCCCC(=O)Nc1ccn([C@@H]2O[C@H](CO)[C@@H](O)[C@@H]2O)c(=O)n1`: the “activity, negative = inhibition” value is -13.1%.

Consider `CCCCCCCCCCCCCCCCCC[N+](C)(C)CCC[Si](OC)(OC)OC`, for which the “activity, negative = inhibition” value was -0.811%.

In the case of `OB(O)O`, the “activity, negative = inhibition” value is 1.73%.

Turning to `CCOc1ccc(NC(=S)Nc2ccc(OCC)cc2)cc1`, the “activity, negative = inhibition” value was -8.15%.

As to `CC(C)c1nc(N(C)S(C)(=O)=O)nc(-c2ccc(F)cc2)c1/C=C/C(O)CC(O)CC(=O)O` (stereo not given), the “activity, negative = inhibition” value is 3.11%.

For the compound `O=C(/C=C/c1cccc(F)c1)NC1CC1`, the “activity, negative = inhibition” value was -7.05%.

The next assay relates to CP215. The description is as above. Particulars: P. falciparum in erythrocytes, SYBR Green DNA, 72 h; series mostly up to 28.7 µM; activity, negative = inhibition: at the top concentration. Put shortly:
as §1
In the case of `Cc1ccc(C(C)(C)c2ccc(C)cc2)cc1`, the “activity, negative = inhibition” value is 0.438%.

In the case of `N[C@H](CC(=O)O)C(=O)O`, the “activity, negative = inhibition” value was 6.55%.

With `O=C(O)COc1ccc(CCNS(=O)(=O)c2ccccc2)s1`, the “activity, negative = inhibition” value was 0.345%.

Regarding `O=S(=O)(O)CCCS(=O)(=O)O`, the “activity, negative = inhibition” value is -0.677%.

In the case of `COC(=O)c1ccccc1O`, the “activity, negative = inhibition” value was -2.95%.

Turning to `CC1(O)CCC(C(C)(C)O)CC1` (stereo not given), the “activity, negative = inhibition” value is 8.46%.

With `COc1ccc(/C=C/C(=O)O)cc1`, the “activity, negative = inhibition” value was 7.36%.

As to `CC(=O)Nc1c(I)c(C(=O)O)c(I)c(N(C)C(C)=O)c1I`, the “activity, negative = inhibition” value is -21.1%.

With `Nc1ncnc2c1ncn2[C@H]1CC[C@@H](CO)O1`, the “activity, negative = inhibition” value was 0.782%.

As to `COC(=O)C(CN)c1c[nH]c2ccc(OC)cc12` (stereo not given), the “activity, negative = inhibition” value was -3.16%.

As for `CC/C(=C(/CC)c1ccc(OP(=O)(O)O)cc1)c1ccc(OP(=O)(O)O)cc1`, the “activity, negative = inhibition” value was 0.055%.

`CN1c2c(nc(N)[nH]c2=O)NCC1CNc1ccc(C(=O)NC(CCC(=O)O)C(=O)O)cc1` (stereo not given): the “activity, negative = inhibition” value is 0.466%.

As for `CC(C)(CO)[C@@H](O)C(=O)NCCC(=O)NCCSSCCNC(=O)CCNC(=O)[C@H](O)C(C)(C)CO`, the “activity, negative = inhibition” value is 0.322%.

With `CCCC(=O)O`, the “activity, negative = inhibition” value was -3.07%.

Regarding `CCSc1ccc2c(c1)N(CCCN1CCN(C)CC1)c1ccccc1S2`, the “activity, negative = inhibition” value is 6.91% [at 12.8 µM].

`CC1=CC(=C(c2ccc(N)cc2)c2ccc(N)cc2)C=CC1=N`: the Potency is 4.78 µM (active).

In the case of `CC1=CC(=O)NS(=O)(=O)O1`, the “activity, negative = inhibition” value was -8.08%.

In the case of `CC1CCCCN1CCCOC(=O)c1ccccc1` (stereo not given), the “activity, negative = inhibition” value is -2.19%.

On to `COC(=O)CC[C@H](N)C(=O)O`, for which the “activity, negative = inhibition” value is -2.86%.

Turning to `C[C@H](CCC(=O)O)[C@H]1CC[C@H]2[C@@H]3CC[C@@H]4C[C@H](O)CC[C@]4(C)[C@H]3C[C@H](O)[C@]12C`, the “activity, negative = inhibition” value was 0.87%.

Consider `CO`, for which the “activity, negative = inhibition” value is -23%.

Consider `C=CCN1CCCC1CNC(=O)c1cc(S(N)(=O)=O)cc(OC)c1OC` (stereo not given), for which the “activity, negative = inhibition” value is 0.991%.

On to `CC/C=C\C/C=C\C/C=C\C/C=C\C/C=C\C/C=C\CCC(=O)O`, for which the “activity, negative = inhibition” value is -7.87%.

With `COc1cc2c(cc1OC)[C@@H](Cc1cc(OC)c(OC)c(OC)c1)[N+](C)(CCCOC(=O)CC/C=C/CCC(=O)OCCC[N+]1(C)CCc3cc(OC)c(OC)cc3[C@H]1Cc1cc(OC)c(OC)c(OC)c1)CC2` (stereo not given in full), the “activity, negative = inhibition” value is -0.619%.

In the case of `CCCOC(=O)c1ccccc1O`, the “activity, negative = inhibition” value is -9.66%.

In the case of `CC/C=C\C/C=C\C/C=C\CCCCCCCC(=O)O`, the “activity, negative = inhibition” value is -14.9%.

On to `NC(=O)[C@H]1O[C@@H](O)[C@H](O)[C@@H](O)[C@@H]1O`, for which the “activity, negative = inhibition” value is -6.16%.

With `CCCCCCCCCCCCOCCCN`, the “activity, negative = inhibition” value is -5.45%.

Turning to `CC(C)(C)c1ccc2c(S(=O)(=O)O)c(C(C)(C)C)ccc2c1`, the “activity, negative = inhibition” value is 1.49%.

Take `COC(=O)CCC[N+](C)(C)C`: the “activity, negative = inhibition” value is 10.6%.

As for `CNC(=O)OCc1cccc(COC(=O)NC)n1`, the “activity, negative = inhibition” value is 2.65%.

On to `O=C(NCCNCC(O)COc1ccc(O)cc1)N1CCOCC1` (stereo not given), for which the “activity, negative = inhibition” value is 2.34%.

For the compound `OC[C@H]1O[C@@H]2O[C@H]3[C@H](O)[C@@H](O)[C@@H](O[C@H]4[C@H](O)[C@@H](O)[C@@H](O[C@H]5[C@H](O)[C@@H](O)[C@@H](O[C@H]6[C@H](O)[C@@H](O)[C@@H](O[C@H]7[C@H](O)[C@@H](O)[C@@H](O[C@H]1[C@H](O)[C@H]2O)O[C@@H]7CO)O[C@@H]6CO)O[C@@H]5CO)O[C@@H]4CO)O[C@@H]3CO`, the “activity, negative = inhibition” value was 1.95%.

Consider `CCCCCCCCCCCCCCCCCCCCCC(=O)Nc1ccn([C@@H]2O[C@H](CO)[C@@H](O)[C@@H]2O)c(=O)n1`, for which the “activity, negative = inhibition” value was 1.37%.

For the compound `CCCCCCCCCCCCCCCCCC[N+](C)(C)CCC[Si](OC)(OC)OC`, the “activity, negative = inhibition” value is 2.21%.

Regarding `OB(O)O`, the “activity, negative = inhibition” value was 11%.

Regarding `CCOc1ccc(NC(=S)Nc2ccc(OCC)cc2)cc1`, the “activity, negative = inhibition” value was 8.21%.

Regarding `CC(C)c1nc(N(C)S(C)(=O)=O)nc(-c2ccc(F)cc2)c1/C=C/C(O)CC(O)CC(=O)O` (stereo not given), the “activity, negative = inhibition” value was -14.4%.

For `O=C(/C=C/c1cccc(F)c1)NC1CC1`, the “activity, negative = inhibition” value was -0.587%.

The next assay concerns CP217. The description is as above. The following applies: P. falciparum in erythrocytes, SYBR Green DNA, 72 h; series mostly up to 28.7 µM; activity, negative = inhibition: at the top concentration. Put shortly:
as §1
On to `Cc1ccc(C(C)(C)c2ccc(C)cc2)cc1`, for which the “activity, negative = inhibition” value is 1.55%.

Consider `N[C@H](CC(=O)O)C(=O)O`, for which the “activity, negative = inhibition” value was 8.62%.

As to `O=C(O)COc1ccc(CCNS(=O)(=O)c2ccccc2)s1`, the “activity, negative = inhibition” value is -2.92%.

Consider `O=S(=O)(O)CCCS(=O)(=O)O`, for which the “activity, negative = inhibition” value was -8.34%.

`COC(=O)c1ccccc1O`: the “activity, negative = inhibition” value was 0.233%.

In the case of `CC1(O)CCC(C(C)(C)O)CC1` (stereo not given), the “activity, negative = inhibition” value is -1.93%.

As to `COc1ccc(/C=C/C(=O)O)cc1`, the “activity, negative = inhibition” value is -6.9%.

For `CC(=O)Nc1c(I)c(C(=O)O)c(I)c(N(C)C(C)=O)c1I`, the “activity, negative = inhibition” value is -1.48%.

On to `Nc1ncnc2c1ncn2[C@H]1CC[C@@H](CO)O1`, for which the “activity, negative = inhibition” value was -8.82%.

With `COC(=O)C(CN)c1c[nH]c2ccc(OC)cc12` (stereo not given), the “activity, negative = inhibition” value was -0.254%.

With `CC/C(=C(/CC)c1ccc(OP(=O)(O)O)cc1)c1ccc(OP(=O)(O)O)cc1`, the “activity, negative = inhibition” value is -3.34%.

Turning to `CN1c2c(nc(N)[nH]c2=O)NCC1CNc1ccc(C(=O)NC(CCC(=O)O)C(=O)O)cc1` (stereo not given), the “activity, negative = inhibition” value is 3.98%.

Turning to `CC(C)(CO)[C@@H](O)C(=O)NCCC(=O)NCCSSCCNC(=O)CCNC(=O)[C@H](O)C(C)(C)CO`, the “activity, negative = inhibition” value is 10%.

Regarding `CCCC(=O)O`, the “activity, negative = inhibition” value was 3.67%.

`CCSc1ccc2c(c1)N(CCCN1CCN(C)CC1)c1ccccc1S2`: the “activity, negative = inhibition” value was -0.818% [at 12.8 µM].

In the case of `CC1=CC(=C(c2ccc(N)cc2)c2ccc(N)cc2)C=CC1=N`, the Potency is 3.55 µM (active).

`CC1=CC(=O)NS(=O)(=O)O1`: the “activity, negative = inhibition” value was -0.501%.

For `CC1CCCCN1CCCOC(=O)c1ccccc1` (stereo not given), the “activity, negative = inhibition” value is -0.523%.

As for `COC(=O)CC[C@H](N)C(=O)O`, the “activity, negative = inhibition” value was 0.0876%.

Take `C[C@H](CCC(=O)O)[C@H]1CC[C@H]2[C@@H]3CC[C@@H]4C[C@H](O)CC[C@]4(C)[C@H]3C[C@H](O)[C@]12C`: the “activity, negative = inhibition” value is 4.66%.

Turning to `CO`, the “activity, negative = inhibition” value was 7.35%.

As for `C=CCN1CCCC1CNC(=O)c1cc(S(N)(=O)=O)cc(OC)c1OC` (stereo not given), the “activity, negative = inhibition” value is -1.27%.

As to `CC/C=C\C/C=C\C/C=C\C/C=C\C/C=C\C/C=C\CCC(=O)O`, the “activity, negative = inhibition” value is -14.5%.

In the case of `COc1cc2c(cc1OC)[C@@H](Cc1cc(OC)c(OC)c(OC)c1)[N+](C)(CCCOC(=O)CC/C=C/CCC(=O)OCCC[N+]1(C)CCc3cc(OC)c(OC)cc3[C@H]1Cc1cc(OC)c(OC)c(OC)c1)CC2` (stereo not given in full), the “activity, negative = inhibition” value is 7.88%.

For `CCCOC(=O)c1ccccc1O`, the “activity, negative = inhibition” value was -20.9%.

For the compound `CC/C=C\C/C=C\C/C=C\CCCCCCCC(=O)O`, the “activity, negative = inhibition” value was -27.7%.

Turning to `NC(=O)[C@H]1O[C@@H](O)[C@H](O)[C@@H](O)[C@@H]1O`, the “activity, negative = inhibition” value was 4.73%.

For the compound `CCCCCCCCCCCCOCCCN`, the “activity, negative = inhibition” value is 1.12%.

In the case of `CC(C)(C)c1ccc2c(S(=O)(=O)O)c(C(C)(C)C)ccc2c1`, the “activity, negative = inhibition” value was 2.87%.

On to `COC(=O)CCC[N+](C)(C)C`, for which the “activity, negative = inhibition” value was 1.06%.

For the compound `CNC(=O)OCc1cccc(COC(=O)NC)n1`, the “activity, negative = inhibition” value was 3.74%.

On to `O=C(NCCNCC(O)COc1ccc(O)cc1)N1CCOCC1` (stereo not given), for which the “activity, negative = inhibition” value was -7.01%.

Turning to `OC[C@H]1O[C@@H]2O[C@H]3[C@H](O)[C@@H](O)[C@@H](O[C@H]4[C@H](O)[C@@H](O)[C@@H](O[C@H]5[C@H](O)[C@@H](O)[C@@H](O[C@H]6[C@H](O)[C@@H](O)[C@@H](O[C@H]7[C@H](O)[C@@H](O)[C@@H](O[C@H]1[C@H](O)[C@H]2O)O[C@@H]7CO)O[C@@H]6CO)O[C@@H]5CO)O[C@@H]4CO)O[C@@H]3CO`, the “activity, negative = inhibition” value was -0.485%.

Take `CCCCCCCCCCCCCCCCCCCCCC(=O)Nc1ccn([C@@H]2O[C@H](CO)[C@@H](O)[C@@H]2O)c(=O)n1`: the “activity, negative = inhibition” value was -12.9%.

For the compound `CCCCCCCCCCCCCCCCCC[N+](C)(C)CCC[Si](OC)(OC)OC`, the “activity, negative = inhibition” value was 6.87%.

With `OB(O)O`, the “activity, negative = inhibition” value was 7.58%.

`CCOc1ccc(NC(=S)Nc2ccc(OCC)cc2)cc1`: the “activity, negative = inhibition” value was -0.562%.

In the case of `CC(C)c1nc(N(C)S(C)(=O)=O)nc(-c2ccc(F)cc2)c1/C=C/C(O)CC(O)CC(=O)O` (stereo not given), the “activity, negative = inhibition” value is 3.49%.

For `O=C(/C=C/c1cccc(F)c1)NC1CC1`, the “activity, negative = inhibition” value is -4.92%.
